# Assay results taken from PubChem BioAssay.
# Calls of active or inactive are those of the source.
# Legend:
# [1] = test system: Plasmodium falciparum Sir2 (PF13_0152, Sir2A); assay: pfSir2 binders on small-molecule microarrays, primary screen, biochemical, small-molecule microarray, 635 nm fluorescence (AID 1098); details: small-molecule microarray binding, fluorescence 635 nm; higher = more signal;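 further: score merges spot fluorescence intensity with its signal-to-noise ratio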
# [2] = small-molecule microarray binders of probe aDKK1, primary screen, biochemical, biotinylated probe, 635/667 nm fluorescence (AID 1099); details: higher = more signal;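 further: score merges 667nm spot fluorescence with signal to noise across triplicate slides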
# [3] = small-molecule microarray binders of probe aCHRDL2, primary screen, biochemical, biotinylated probe, 635/667 nm fluorescence (AID 1100); details: higher = more signal
# [4] = splicing luciferase reporter signal modulators, primary screen, spliceosome inhibition project, cell-based, HEK293, splice +/- reporter (AID 1101); details: luminescence, 24 h, higher = more signal, called active from +8 up or from −8 down;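 further: HEK293 cells carrying a splicing-competent luciferase reporter gene; test concentration not given here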
# [5] = target: Fibroblast growth factor 10 (Homo sapiens) (UniProt O15520); assay: FGF10 binders on small-molecule microarrays, primary screen, biochemical, small-molecule microarray, 635 nm fluorescence (AID 1102); details: FGF10 binding, fluorescence 635 nm, higher = more signal
# [6] = test system: glycogen synthase kinase-3 (GSK3A per assay name; protocol says GSK3B); assay: GSK3 binders on small-molecule microarrays, primary screen, biochemical, small-molecule microarray, 635 nm fluorescence, GSK3A (AID 1103); details: small-molecule microarray binding, fluorescence 635 nm; higher = more signal; further: the record names both GSK3A and GSK3B
# [7] = target: Epidermal growth factor receptor (Homo sapiens) (UniProt P00533); assay: EGFR binders on small-molecule microarrays, primary screen, biochemical, small-molecule microarray, 635 nm fluorescence (AID 1104); details: EGFR binding, higher = more signal;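 further: score merges 667 nm emission intensity with spot signal to noise over triplicate slides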
# [8] = target: Follistatin-related protein 3 (Homo sapiens) (UniProt O95633); assay: FSTL3 binders on small-molecule microarrays, primary screen, biochemical, small-molecule microarray, 635 nm fluorescence (AID 1105); details: FSTL3 binding, higher = more signal;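 further: score merges emission near 667 nm and signal to noise per printed spot across three slides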
# [9] = target: Dickkopf-related protein 1 (Homo sapiens) (UniProt O94907); assay: DKK1 binders on small-molecule microarrays, primary screen, biochemical, small-molecule microarray, 635 nm fluorescence scan (AID 1106); details: DKK1 binding, higher = more signal;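 further: score merges emission near 667 nm with signal to noise over three replicate slides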
# [10] = test system: Inhibin beta A chain (activin A); assay: INHBA (activin A) binders on microarrays, primary screen, biochemical, small-molecule microarray, 635 nm fluorescence scan (AID 1107); details: small-molecule microarray binding, higher = more signal;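 further: mouse activin A protein probed at 4.33 µg/mL on printed slides; score merges bound-protein fluorescence near 667 nm with spot signal-to-noise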
# [11] = test system: Human papillomavirus type 1a protein E7 (residues 44-93); assay: HPV1a E7 fragment binders on microarrays, primary screen, biochemical, small-molecule microarray, residues 44-93, 635 nm fluorescence (AID 1108); details: small-molecule microarray binding, fluorescence 635 nm; higher = more signal;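 further: E7 fragment applied at 1 µg/mL in TBST for 1 h at 4 C; score combines spot fluorescence with its signal to noise ratio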
# [12] = modulators of HCV replicon luciferase signal, primary screen, HCV replication inhibitor project, Huh7 cells, luciferase reporter (AID 1109); details: 48 h, higher = more signal;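 further: huh7 hepatoma cells harbouring a luciferase neomycin HCV replicon reporter; luciferase luminescence as measure of HCV replicon replication; test concentration not given here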
# [13] = target: Left-right determination factor 2 (Homo sapiens) (UniProt O00292); assay: LEFTY2 binders on small-molecule microarrays, primary screen, biochemical, small-molecule microarray, 635 nm fluorescence scan (AID 1110); details: LEFTY2 binding, higher = more signal
# [14] = target: Calmodulin-1 (Homo sapiens) (UniProt P0DP23); assay: CALM1 binders on microarrays, EGTA buffer, profiling panel, biochemical, small-molecule microarray, Cy5-labelled CALM1 (AID 1111); details: Cy5-CALM1 binding fluorescence, higher = more signal;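 further: labelled calmodulin applied in Tris saline Tween buffer holding calcium plus EGTA and DTT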
# [15] = target: Calmodulin-1 (Homo sapiens) (UniProt P0DP23); assay: calcium-bound CALM1 binders on microarrays, profiling panel, artefact control for SMM control-protein annotation, biochemical, small-molecule microarray, Cy5-labelled CALM1, plus calcium (AID 1112); details: Cy5-CALM1 binding fluorescence, higher = more signal;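 further: score merges spot fluorescence with signal to noise from triplicate slides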
# [16] = small-molecule microarray binders of probe aWnt5a, primary screen, biochemical, biotinylated probe, 635/667 nm fluorescence (AID 1113); details: higher = more signal;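 further: score merges 667 nm fluorescence intensity with signal-to-noise per printed feature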
# [17] = small-molecule microarray binders of probe aShh, primary screen, biochemical, biotinylated probe, 635/667 nm fluorescence (AID 1114); details: higher = more signal;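 further: probe is biotin-labelled aShh protein from a stem cell growth factor screen; measures binding of labelled protein to compounds printed on the slide; score merges feature fluorescence at 667 nm with signal-to-noise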
# [18] = small-molecule microarray binders of probe aNog, primary screen, biochemical, biotinylated probe, 635/667 nm fluorescence (AID 1115); details: higher = more signal;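 further: probe is biotinylated aNog protein used at 0.15 µg/mL for 1 h at 4 C; z-score combines 667 nm fluorescence of each spot with its signal to noise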
# [19] = target: Torsin-1A-interacting protein 1 (Homo sapiens) (UniProt Q5JTV8); assay: LAP1 binders from COS7 cell lysate, primary screen, small-molecule microarray, 635/667 nm fluorescence (AID 1116); details: COS7-hLAP1 lysate binding, 635 nm fluorescence, higher = more signal
# [20] = target: Alpha-bungarotoxin (Bungarus multicinctus) (UniProt P60615); assay: alpha-bungarotoxin binders on microarray, profiling panel, artefact control for SMM control protein annotation, biochemical, small-molecule microarray, Alexa647 label, 635/667 nm fluorescence (AID 1117); details: alpha-BTX-A647 binding fluorescence, higher = more signal
# Alpha-bungarotoxin (Bungarus multicinctus), sequence (P60615 whole entry, looked up): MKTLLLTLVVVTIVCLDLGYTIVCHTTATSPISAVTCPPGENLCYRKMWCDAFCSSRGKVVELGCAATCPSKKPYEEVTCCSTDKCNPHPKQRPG
# Fibroblast growth factor 10 (Homo sapiens), sequence (O15520 whole entry, looked up): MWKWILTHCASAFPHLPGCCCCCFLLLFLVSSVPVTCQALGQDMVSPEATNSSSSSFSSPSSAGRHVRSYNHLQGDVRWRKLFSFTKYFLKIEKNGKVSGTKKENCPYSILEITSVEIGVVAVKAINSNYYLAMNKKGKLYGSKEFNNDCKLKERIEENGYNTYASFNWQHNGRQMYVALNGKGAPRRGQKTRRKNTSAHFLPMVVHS
# Follistatin-related protein 3 (Homo sapiens), sequence (O95633 whole entry, looked up): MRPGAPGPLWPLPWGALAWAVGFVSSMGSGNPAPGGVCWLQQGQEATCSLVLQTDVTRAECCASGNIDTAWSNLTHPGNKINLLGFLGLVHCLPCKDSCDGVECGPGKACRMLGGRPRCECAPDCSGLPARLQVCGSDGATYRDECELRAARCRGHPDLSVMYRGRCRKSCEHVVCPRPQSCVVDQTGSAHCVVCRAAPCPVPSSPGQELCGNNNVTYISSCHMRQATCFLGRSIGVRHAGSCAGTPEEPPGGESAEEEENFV
# Torsin-1A-interacting protein 1 (Homo sapiens), sequence (Q5JTV8 whole entry, looked up): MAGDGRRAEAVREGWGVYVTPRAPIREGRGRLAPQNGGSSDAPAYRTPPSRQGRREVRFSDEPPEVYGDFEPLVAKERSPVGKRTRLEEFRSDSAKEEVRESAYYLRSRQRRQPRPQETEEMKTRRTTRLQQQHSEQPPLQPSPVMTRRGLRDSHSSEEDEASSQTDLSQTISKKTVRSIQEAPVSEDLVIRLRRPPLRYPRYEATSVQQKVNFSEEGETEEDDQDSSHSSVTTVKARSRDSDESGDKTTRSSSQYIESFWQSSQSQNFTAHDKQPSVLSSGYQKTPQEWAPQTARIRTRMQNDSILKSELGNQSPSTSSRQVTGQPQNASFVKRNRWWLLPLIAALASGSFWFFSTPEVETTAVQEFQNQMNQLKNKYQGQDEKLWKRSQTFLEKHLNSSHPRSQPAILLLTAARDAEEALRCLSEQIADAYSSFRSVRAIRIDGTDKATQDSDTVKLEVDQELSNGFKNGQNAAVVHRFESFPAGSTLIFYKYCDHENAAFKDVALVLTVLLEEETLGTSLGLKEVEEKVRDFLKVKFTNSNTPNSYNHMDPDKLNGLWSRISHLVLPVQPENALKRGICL
# Epidermal growth factor receptor (Homo sapiens), sequence (P00533 whole entry, looked up): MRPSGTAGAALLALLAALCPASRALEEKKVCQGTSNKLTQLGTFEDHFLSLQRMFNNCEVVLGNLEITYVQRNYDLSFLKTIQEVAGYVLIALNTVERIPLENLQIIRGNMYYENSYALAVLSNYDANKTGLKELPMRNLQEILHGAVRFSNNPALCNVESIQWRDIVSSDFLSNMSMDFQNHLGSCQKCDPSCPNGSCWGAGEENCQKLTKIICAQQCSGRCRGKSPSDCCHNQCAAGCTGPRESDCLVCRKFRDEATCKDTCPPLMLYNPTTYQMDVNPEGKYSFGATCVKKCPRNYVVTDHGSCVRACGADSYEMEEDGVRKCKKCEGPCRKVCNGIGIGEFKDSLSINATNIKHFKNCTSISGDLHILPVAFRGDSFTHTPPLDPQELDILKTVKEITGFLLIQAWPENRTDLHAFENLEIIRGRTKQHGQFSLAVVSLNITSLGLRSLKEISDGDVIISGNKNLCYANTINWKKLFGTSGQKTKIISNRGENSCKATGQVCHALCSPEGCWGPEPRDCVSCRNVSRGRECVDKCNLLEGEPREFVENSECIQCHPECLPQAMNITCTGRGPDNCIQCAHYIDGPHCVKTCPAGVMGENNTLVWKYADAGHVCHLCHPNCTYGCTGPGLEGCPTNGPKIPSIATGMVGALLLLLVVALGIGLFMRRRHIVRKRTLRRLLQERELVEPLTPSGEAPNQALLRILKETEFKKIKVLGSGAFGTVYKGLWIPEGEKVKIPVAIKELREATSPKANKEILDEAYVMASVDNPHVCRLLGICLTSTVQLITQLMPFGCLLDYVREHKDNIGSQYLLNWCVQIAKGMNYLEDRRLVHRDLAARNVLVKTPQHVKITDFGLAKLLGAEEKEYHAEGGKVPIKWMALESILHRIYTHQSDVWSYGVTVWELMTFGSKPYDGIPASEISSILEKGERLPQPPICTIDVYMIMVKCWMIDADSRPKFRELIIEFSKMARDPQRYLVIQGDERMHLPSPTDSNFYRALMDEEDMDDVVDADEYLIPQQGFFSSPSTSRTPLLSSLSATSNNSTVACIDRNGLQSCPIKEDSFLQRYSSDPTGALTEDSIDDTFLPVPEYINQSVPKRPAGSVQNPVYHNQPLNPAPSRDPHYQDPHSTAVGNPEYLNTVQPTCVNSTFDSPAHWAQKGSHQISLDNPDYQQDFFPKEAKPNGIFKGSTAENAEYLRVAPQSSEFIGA
# Left-right determination factor 2 (Homo sapiens), sequence (O00292 whole entry, looked up): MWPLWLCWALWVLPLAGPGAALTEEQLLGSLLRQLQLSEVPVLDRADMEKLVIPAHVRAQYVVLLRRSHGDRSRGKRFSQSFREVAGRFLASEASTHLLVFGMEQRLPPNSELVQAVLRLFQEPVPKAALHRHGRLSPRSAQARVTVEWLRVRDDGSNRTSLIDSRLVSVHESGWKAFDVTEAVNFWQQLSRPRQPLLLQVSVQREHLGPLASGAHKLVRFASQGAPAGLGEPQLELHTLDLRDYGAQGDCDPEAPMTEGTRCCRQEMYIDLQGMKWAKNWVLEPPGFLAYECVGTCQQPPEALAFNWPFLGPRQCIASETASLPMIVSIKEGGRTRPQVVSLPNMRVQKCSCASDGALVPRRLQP
# Dickkopf-related protein 1 (Homo sapiens), sequence (O94907 whole entry, looked up): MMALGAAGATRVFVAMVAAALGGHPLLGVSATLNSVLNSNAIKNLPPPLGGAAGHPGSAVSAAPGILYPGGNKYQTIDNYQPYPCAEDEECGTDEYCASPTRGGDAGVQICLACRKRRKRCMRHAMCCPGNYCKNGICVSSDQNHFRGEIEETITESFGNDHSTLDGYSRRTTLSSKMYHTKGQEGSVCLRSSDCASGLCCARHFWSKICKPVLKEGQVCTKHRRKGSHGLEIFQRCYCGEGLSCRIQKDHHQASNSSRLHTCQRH
SMILES,composite z-score [1],composite z-score [2],composite z-score [3],z-score [4],composite z-score [5],composite z-score [6],composite z-score [7],composite z-score [8],composite z-score [9],composite z-score [10],composite z-score [11],z-score [12],composite z-score [13],composite z-score [14],composite z-score [15],composite z-score [16],composite z-score [17],composite z-score [18],composite z-score [19],composite z-score [20]
CC(C)C[C@@H]1NC(=O)[C@@H]2C[C@H](C(=O)NCCCCCNC(=O)CS)[C@H](c3cccc(OCCO)c3)N2C1=O,1.68,0.588,0.619,-1.15 (inactive),0.654,1.32,0.717,0.921,0.741,0.947,0.64,0.568,0.581,0.942,0.0355,-0.0236,0.242,0.418,1.25,2.72
C[N+](C)(C)CCCC[C@@H]1NC(=O)[C@H]2C[C@@H](C(=O)NCCCCCN)[C@@H](c3cccc(OCCO)c3)N2C1=O,1.19,1.23,1.02,-1.82 (inactive),0.837,0.985,-0.0784,0.564,0.044,1.63,1.2,-0.295,-1.17,1.3,0.767,0.133,0.302,0.708,1.91,2.15
COc1ccc([Si](C)(C)[C@@H]2[C@@H](CC(=O)N3CCC[C@H]3CO)O[C@]3(C(=O)N(Cc4ccc(I)cc4)c4ccccc43)[C@H]2C)cc1,0.648,-0.0319,0.0052,-1.62 (inactive),0.637,1.29,0.743,1.23,1.13,0.752,0.152,-2.22,0.46,1.51,1.15,-0.165,0.0611,0.201,0.252,1.31
C=CCC1(CC=C)C[C@H]2CO[C@H](c3ccc(OC)cc3)N2C1=O,0.695,-0.17,0.317,-0.512 (inactive),-0.193,-0.217,0.291,0.576,0.917,1.55,-0.107,0.805,0.447,-1.56,-2.31,-0.124,-0.271,-0.0887,0.656,0.278
O=C(NCC(F)(F)F)[C@@H]1c2ccccc2C(=O)N(C2Cc3ccccc3C2)[C@H]1c1ccc(CO)cc1,0.23,0.621,0.715,-0.658 (inactive),-0.691,-0.605,-0.621,-0.584,-0.808,1.03,-1.07,-0.561,-1.21,0.342,1.14,-0.129,0.267,0.109,0.179,-1.22
O=C(NC1CC1)[C@@H]1c2ccccc2C(=O)N(Cc2ccccc2C(F)(F)F)[C@H]1c1ccc(CO)cc1,0.271,0.561,0.341,-0.0246 (inactive),0.554,1.27,0.388,0.471,0.113,0.708,1.06,-0.639,0.319,0.64,0.585,-0.0977,0.172,0.0272,0.714,0.353
CCOC(=O)C[C@H]1[C@H](OC(=O)Cc2ccc3c(c2)OCO3)[C@@H](NC(=O)c2ccc3ccccc3c2)c2cc(OCCCO)ccc2N1C(=O)c1ccc2ccccc2n1,0.114,-0.0522,-0.0322,-3.47 (inactive),0.18,0.0646,0.118,0.161,0.121,0.0739,-0.13,-1.43,0.0822,1.05,0.691,-0.124,-0.0769,-0.171,1.15,1.15
Cc1ccc(N2C(=O)c3ccccc3[C@](C)(C(=O)NCC(F)(F)F)[C@@H]2c2ccc(CO)cc2)nc1,0.919,0.421,0.949,0.21 (inactive),-0.975,-1.29,-1.27,-1.82,-1.15,-0.528,-2.53,0.208,-1.47,-0.538,0.733,-0.132,-0.291,-0.136,-0.438,-1.58
O=C1O[C@@H](c2ccccc2)[C@@H](c2ccccc2)N2[C@@H](c3ccc(OCCO)cc3)[C@]3(C(=O)Nc4ccc(C#CC5(O)CCCCCC5)cc43)[C@@H](C(=O)NC[C@H](O)c3ccccc3)[C@H]12,1.37,0.914,0.864,-0.828 (inactive),1.15,1.17,0.244,1.25,0.382,0.42,1.24,-2.06,0.497,1.97,0.638,-0.0877,0.172,1.21,1.94,2.42
Cc1ccc(S[C@]2(C(=O)NC3CC3)CC(=O)N(Cc3ccccc3C(F)(F)F)[C@@H]2c2ccc(CO)cc2I)cc1,1.64,0.913,1.1,-2.01 (inactive),-0.28,-0.0828,-0.385,-0.292,-0.425,1.72,0.33,-1.55,-0.659,0.514,1.14,-0.124,0.188,0.568,0.955,0.0637
COc1ccc([Si](C)(C)[C@@H]2[C@@H](CCn3cc(CCO)nn3)O[C@]3(C(=O)N(Cc4ccc(N5C(=O)c6cccc7cccc5c67)cc4)c4ccccc43)[C@H]2C)cc1,0.831,0.134,0.207,-2.39 (inactive),0.266,0.0923,0.248,0.334,0.258,0.581,0.119,-5.16,0.316,1.22,0.863,-0.0459,0.112,-0.284,0.758,1.6
